# Laboratory results taken from the supplement of paper PMC10981050.
# Where “and” joins values, the source holds several entries; their conditions need not be identical. Identical values can stand only once. Counter-ions that a name gives are not always drawn.
# Experiments:
# Experiment in all cases: cell viability relative to vehicle control; higher = less cytotoxic
# Conditions in all cases: 10 µM
# K562 = system: K562
# Method in brief: (§1)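 Four leukaemia lines, as CRISPR-edited mutant clones and isogenic wild-type clones, were tested against Selleck bioactive, kinase and epigenetic probe libraries after removal of identity-inconsistent compounds. Cells were exposed to a single 10 µM dose for 48 h, and CellTiter-Glo luminescence was then read. Viability was calculated relative to the on-plate vehicle control.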
# MARIMO = system: MARIMO
# Method in brief: as §1
# MOLM14 = system: MOLM14
# Method in brief: as §1
# OCI-AML2 = system: OCI-AML2
# Method in brief: as §1
Compound,cell viability (K562; SRSF2 genotype: SRSF2 wt/wt),cell viability (MARIMO; SRSF2 genotype: SRSF2 P95H/wt),cell viability (MARIMO; SRSF2 genotype: SRSF2 wt/wt),cell viability (MOLM14; SRSF2 genotype: SRSF2 P95H/wt),cell viability (MOLM14; SRSF2 genotype: SRSF2 wt/wt),cell viability (OCI-AML2; SRSF2 genotype: P95H/wt),cell viability (OCI-AML2; SRSF2 genotype: wt/wt),cell viability (K562; SRSF2 genotype: SRSF2 P95H/wt)
COc1cc2c[n+](C)c3c4cc5c(cc4ccc3c2cc1OC)OCO5 [Nitidine Chloride],46.1%,38.6%,34.6%,0.55%,0.7%,0.61%,0.76%,–
COCCNCc1ccc(-c2cc3nccc(Oc4ccc(NC(=O)C5(C(=O)Nc6ccc(F)cc6)CC5)cc4F)c3s2)nc1 [Sitravatinib (MGCD516)],10.6%,67.2%,78.5%,5.4%,8.33%,14.1%,27.3%,14.2% and 25.4%
O=C1Cc2c([nH]c3ccc(Br)cc23)-c2ncccc2N1 [1-Azakenpaullone],104%,122%,127%,128%,122%,153%,148%,109% and 116%
NC(=O)c1cn(Cc2c(F)cccc2F)nn1 [Rufinamide (Banzel)],106%,106%,108%,107%,107%,113%,103%,101% and 104%
CN[C@@H](C)C(=O)N[C@H](C(=O)N1CCC[C@H]1c1nc(C(=O)c2ccc(F)cc2)cs1)C1CCCCC1,89.4%,70.1%,82.2%,58.3%,82.3%,75.8%,90.5%,84.3% and 92.2%
C[C@@H](c1nc(-c2ccc(C#N)cc2)cs1)[C@](O)(Cn1cncn1)c1cc(F)ccc1F [Isavuconazole],48.5%,39.3%,33%,44.8%,26%,38.7%,28%,45.7% and 47.6%
Oc1ccc2c(c1)OC[C@]1(O)Cc3cc(O)c(O)cc3[C@H]21 [Brazilin],85.9%,46.3%,11.3%,40.4%,45.2%,73.2%,77.5%,–
CN(C)C(=O)c1ccc(S(=O)(=O)c2ccc(NC(=O)C(C)(O)C(F)(F)F)c(Cl)c2)cc1 (centres undefined),74.2%,60.1%,58%,78.4%,84.5%,52.9%,55.2%,75.7% and 74.8%
Cc1cccc(C)c1N(CC(=O)Nc1ccc(-c2ncon2)cc1)C(=O)C1CCS(=O)(=O)CC1 [Amenamevir],98.8%,94.5%,106%,96.4%,105%,88.5%,93.4%,99.9% and 92.8%
C=CC(=O)N1CCN(C(=O)CNc2cc(I)c(Cl)cc2O)CC1 [K-Ras(G12C) inhibitor 12],75.2%,79.8%,83.6%,62.9%,81.2%,93.3%,88.1%,78.9% and 84.7%
O=C(CSc1nc2c(c(=O)n1-c1ccccc1)SCC2)Nc1ccc(-c2ccccc2)cn1,92.7%,100%,98.2%,100%,96.8%,93.1%,103%,88.8% and 93.3%
C[C@@H](NC(=O)c1ncnc(N)c1Cl)c1ncc(C(=O)Nc2cc(C(F)(F)F)c(Cl)cn2)s1,51.4%,54.7%,58.1%,86.1%,95.3%,66.9%,69.8%,–
CC1=C(/C=C/C(C)=C/C=C/C(C)=C/C=C/C=C(C)/C=C/C=C(C)/C=C/C2=C(C)C(=O)[C@@H](O)CC2(C)C)C(C)(C)C[C@H](O)C1=O [Astaxanthin],106%,98.3%,96.9%,102%,101%,89.8%,99.8%,104%
CC1=CCC2C(C1)C2(C)C (centres undefined) [3-Carene],106%,101%,103%,100%,106%,101%,112%,104% and 96%
Nc1cc(N)c(N)cc1N,69.4%,104%,109%,96.3%,105%,103%,103%,–
CNC(=O)c1ccccc1Nc1nc(Nc2ccc(N3CCOCC3)cc2OC)ncc1Cl,113%,44.3%,39.6%,9.8%,6.5%,13.3%,20.4%,–
C1N2CN3CN1CN(C2)C3 [Methenamine (Mandelamine)],99.1%,103%,108%,107%,105%,99%,112%,104% and 102%
O=C(O[C@@H]1O[C@@H]2COC(=O)c3cc(O)c(O)c(O)c3-c3c(cc(O)c(O)c3O)C(=O)O[C@H]([C@H]1O)[C@@H]2O)c1cc(O)c(O)c(O)c1 [Corilagin],81.5%,86.9%,81.3%,86.4%,82.2%,103%,96.2%,–
c1cc(-c2cnn3cc(-c4ccc(OCCN5CCCCC5)cc4)cnc23)ccn1 [Dorsomorphin (Compound C)],64.1%,73.8%,80.9%,16.4%,10.9%,33.1%,36.2%,–
O=C(NCCN1CCOCC1)Nc1ccc(C(=O)/C=C/c2cccc(N3CCOCC3)n2)cc1,15.2%,21.2%,19.2%,1.13%,1.01%,5.44%,16.6%,–
CC(=O)O[C@]1(C(C)=O)CC[C@H]2[C@@H]3C=C(C)C4=CC(=O)CC[C@]4(C)[C@H]3CC[C@@]21C [Megestrol Acetate],86.6%,56.5%,46.6%,84.8%,87.6%,61.8%,73.1%,90.8% and 87.5%

Compound,cell viability (K562; SRSF2 genotype: SRSF2 wt/wt),cell viability (MARIMO; SRSF2 genotype: SRSF2 P95H/wt),cell viability (MARIMO; SRSF2 genotype: SRSF2 wt/wt),cell viability (MOLM14; SRSF2 genotype: SRSF2 P95H/wt),cell viability (MOLM14; SRSF2 genotype: SRSF2 wt/wt),cell viability (OCI-AML2; SRSF2 genotype: P95H/wt),cell viability (OCI-AML2; SRSF2 genotype: wt/wt),cell viability (K562; SRSF2 genotype: SRSF2 P95H/wt)
Cc1c(-c2ccnn2C)cc(C(=O)NCc2ccc(S(C)(=O)=O)cn2)c(=O)n1-c1cccc(C(F)(F)F)c1,100%,112%,105%,109%,106%,107%,113%,97.6% and 102%
CC1=CC(=O)CC(C)(C)C1(O)/C=C/C(C)=C\C(=O)O (centres undefined) [Abscisic Acid (Dormin)],98.1%,101%,110%,104%,101%,105%,102%,102% and 99.2%
O=C(COc1ccc(Cl)cc1)NC1CCC(NC(=O)COc2ccc(Cl)cc2)CC1 (stereo not drawn) [ISRIB (trans-isomer)],100%,103%,102%,107%,98.7%,99.2%,95.9%,96.3% and 97.5%
CC/C(=C(/CC)c1ccc(O)cc1)c1ccc(O)cc1 [Diethylstilbestrol],78.8%,84.5%,87.1%,75.1%,87.8%,74.8%,81.4%,80.1% and 78.1%
C[C@H]1[C@@H](O)O[C@@H]2O[C@@]3(C)CC[C@H]4[C@H](C)CC[C@@H]1[C@@]24OO3 [Dihydroartemisinin (DHA)],28.8%,25%,29.9%,22.1%,9.71%,0.58%,7.67%,37.7% and 30.4%
CCOC(=O)c1ccc(NC2CCCCC2)c(N)c1 [Ferrostatin-1 (Fer-1)],88.4%,90.6%,106%,104%,102%,94.3%,90.4%,98.7% and 94.8%
C=CC(=O)Nc1cccc(C)c1Nc1ncc2cc(-c3c(Cl)c(OC)cc(OC)c3Cl)ccc2n1,35.1%,47.6%,55.7%,6.84%,4.93%,6.53%,11.9%,29.7% and 25.7%
O=C(O)C(=O)O.[NH-]C1CCCCC1[NH-].[Pt+2] (centres undefined) [Oxaliplatin (Eloxatin)],72.8%,22%,62%,56.1%,48.2%,23.8%,62.9%,–
COc1cc(F)c(C(C)C)cc1-c1ccc(C(F)(F)F)cc1CN1C(=O)O[C@H](c2cc(C(F)(F)F)cc(C(F)(F)F)c2)[C@@H]1C [Anacetrapib (MK-0859)],92.9%,91.2%,105%,98.7%,99%,91.8%,102%,97.5% and 95.6%
CCCNC(C)C(=O)Nc1c(C)csc1C(=O)OC (centres undefined) [Articaine HCl],114%,107%,106%,106%,107%,116%,99.9%,107% and 117%
COc1c(O[C@@H]2O[C@H](CO)[C@@H](O)[C@H](O)[C@H]2O)cc2occ(-c3ccc(O)cc3)c(=O)c2c1O [Tectoridin],84.8%,94.4%,95.3%,91.8%,96.1%,91%,97.8%,93% and 87.4%
O=C1NC(=O)[C@@H](c2cn3c4c(cccc24)CCC3)[C@@H]1c1c[nH]c2ccccc12 [ARQ 197 (Tivantinib)],37%,6.87%,9.91%,17.9%,4.13%,12.1%,15.4%,–
COc1cc(-c2cc(-c3ccc(N4CCNCC4)cc3)cnc2C)cc(OC)c1OC,31.1%,46.2%,46.9%,37.1%,31.9%,17.7%,29.3%,–
CCN(C)S(=O)(=O)Nc1ccc(F)c(C(=O)c2c[nH]c3ncc(-c4cnc(C5CC5)nc4)cc23)c1F,59.2%,83.6%,87.5%,79.3%,92.7%,91.5%,84.7%,–
Nc1nc(N)c2nc(-c3ccccc3)c(N)nc2n1 [Triamterene],33%,98.2%,101%,93.7%,101%,101%,101%,–
c1nc2c(NC3CCCCC3)nc(Nc3ccc(N4CCOCC4)cc3)nc2[nH]1 [Reversine],70.6%,38%,33.8%,9.79%,7.29%,10.8%,16.3%,–
C[C@H](CS)C(=O)N1CCC[C@H]1C(=O)O [Captopril (Capoten)],–,103%,106%,102%,102%,97.7%,97.8%,–
O=C1[C@H](Cc2ccc(O)cc2)N2C(=O)CCN(C(=O)NCc3ccccc3)[C@H]2CN1Cc1cccc2ccccc12,47% and 37.9%,60.6% and 53.5%,59.4% and 48.2%,63.6% and 52%,43.8% and 35.6%,54.4% and 45.4%,42.3% and 36.8%,–
COc1cc(O)cc(O)c1C(=O)C=Cc1ccccc1 [Cardamonin],77.8%,54.5%,70.9%,33.1%,74.1%,52.6%,51.2%,–
CN(c1ncccc1CNc1nc(Nc2ccc3c(c2)CC(=O)N3)ncc1C(F)(F)F)S(C)(=O)=O,27.9% and 21.1%,10.2% and 11.6%,3.77% and 4.68%,0.98% and 1.3%,0.43% and 0.45%,1.6% and 2.15%,13% and 13.3%,–
